PNC inhibitor: inhibitors of perinucleolar compartment assembly; PC3M PTB-GFP, PNC prevalence imaging, 16 h; stronger effect = lower value; activity change (PNC), negative = inhibition, % at 10 µM; 140,000 compounds, 3.1% hits; AID 2417;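 active means readout at or below -70, meaning at least 70% loss of cells showing the perinucleolar compartment, a nuclear body marking cancer cells; inconclusive means readout between -30 and a set limit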;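 further: plate controls were DMSO wells for no effect and camptothecin positive control wells for full effect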
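Compounds are pinned in duplicate onto adhered PC3M cells stably expressing GFP-tagged PTB and incubated 16 h at 37 C. Cells are then fixed, nuclei stained with Hoechst, and PNC-positive cells counted.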
IMPase Li inh: IMPase inhibition in cells with lithium potentiation; CHO-M1 cells, IP1 TR-FRET (IP-One), carbachol + lithium; Potency, µM (series often up to 59.4 µM), for the others: at the top dose activity, negative = IMPase inhibition, most hits filed as inhibitors; 210,000 compounds, 0.35% hits; AID 1457;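 further: IP1 builds up when IMPase is blocked and the TR-FRET signal falls; potency means the concentration at half of the fitted maximal effect; plate controls were basal vehicle for no effect and high inhibitor control for full effect; nearly all actives have a fitted effect of over 50% in size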
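Steps: plate 2000 CHO-M1 cells per well and culture 16–30 h; add compound and lithium; incubate 30 min, 37C; add d2-IP1 tracer and Eu cryptate anti-IP1 antibody in lysis buffer; read after 10 min at room temperature.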
IMPase cell inh: membrane-permeable compound that blocks inositol monophosphatase. P97697. CHO-M1 cells, IP1 accumulation, HTRF TR-FRET ratio. inhibition (IP1 accumulation), % at 46.1 µM. 120,000 tested, under 10 active; active means well fitted curve in the direction sought with a large enough effect in the signal ratio, not every such curve was filed as active; inconclusive means small, poorly fitted or top-dose-only effect, or a change in a side signal; inactive means no such curve, though single readings can be large or run the other way; the % refers to the signal ratio;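 further: cells stimulated with carbachol in lithium chloride buffer; plate controls were DMSO basal wells for no effect and reference inhibitor wells for full effect; higher means more IMPase inhibition seen as more IP1 and lower FRET ratio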
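Measured: the HTRF emission ratio (665/620 nm) plus the 620 nm donor channel, each fitted to the Hill equation to give AC50. Cells were CHO-M1 given compounds up to 46 uM and a 30 min carbachol stimulation at 37C.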
ALOX15B inhib: blocks human 15-lipoxygenase 2 activity; Potency, µM (highest dose often 57.1 µM), inactives show top-dose activity change, negative = inhibition, actives largely listed as inhibitors; O15296; 110,000 compounds, 0.56% hits; AID 881; purified 15hLO-2, xylenol orange hydroperoxide absorbance; further: potency means the concentration at half of the fitted maximal effect; nearly all actives have a fitted effect of over 60% in size
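Screening format was qHTS against 50 nM purified 15hLO-2 in Hepes pH 7.5 with detergent. Activity follows hydroperoxide formation from 45 uM arachidonic acid, measured as 573:405 nm absorbance ratio of the ferric-xylenol orange complex.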
ALOX12 inhib: blocks human 12-lipoxygenase activity | P18054 | purified 12-hLO, xylenol orange hydroperoxide absorbance | Potency, µM (titrated, usually from 57.1 µM), for inactives: at the highest dose activity change, negative = inhibition, hits mostly inhibitors | 150,000 compounds, 0.12% hits | AID 1452; further: potency means the concentration at half of the fitted maximal effect; nearly all actives have a fitted effect of over 55% in size
Target sequence (P18054 whole entry, looked up): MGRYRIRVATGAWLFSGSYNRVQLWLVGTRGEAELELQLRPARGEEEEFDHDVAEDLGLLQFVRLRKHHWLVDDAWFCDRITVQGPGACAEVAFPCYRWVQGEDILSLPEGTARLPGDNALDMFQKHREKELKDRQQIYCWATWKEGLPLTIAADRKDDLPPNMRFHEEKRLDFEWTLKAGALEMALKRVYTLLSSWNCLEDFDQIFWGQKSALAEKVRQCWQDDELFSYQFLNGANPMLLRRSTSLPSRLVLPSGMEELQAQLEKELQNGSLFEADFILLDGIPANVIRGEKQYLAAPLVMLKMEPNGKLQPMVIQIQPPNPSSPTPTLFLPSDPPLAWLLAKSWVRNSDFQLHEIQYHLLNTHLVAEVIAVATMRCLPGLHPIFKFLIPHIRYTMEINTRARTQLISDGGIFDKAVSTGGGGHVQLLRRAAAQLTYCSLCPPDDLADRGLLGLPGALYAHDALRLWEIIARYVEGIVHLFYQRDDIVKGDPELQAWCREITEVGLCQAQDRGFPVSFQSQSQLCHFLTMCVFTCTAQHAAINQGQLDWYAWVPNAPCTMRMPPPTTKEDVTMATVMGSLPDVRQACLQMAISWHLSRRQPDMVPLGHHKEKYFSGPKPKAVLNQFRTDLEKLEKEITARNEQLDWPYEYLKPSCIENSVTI
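Hydroperoxide output read as Fe(III)-xylenol orange absorbance, 573-to-405 nm ratio, after 30 min reaction with 40 uM arachidonic acid. Enzyme: 150 nM purified human 12hLO, 15 min compound preincubation; 25 mM Hepes pH 7.0, room temperature.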
HPGD inh: blocks human HPGD enzyme activity. 150,000 compounds, 4.3% hits. P15428. Potency, µM, for inactives: top-dose activity change, negative = inhibition, hits mostly inhibitors. purified HPGD, NADH fluorescence kinetic, PGE2 substrate; active means well fitted inhibition curve with a large enough effect, not every such curve was filed as active; inconclusive means small, poorly fitted or top-dose-only effect, or another doubt; inactive means no such curve, though single readings can be large or run the other way; further: potency means the concentration at half of the fitted maximal effect
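NADH formation kinetics: reaction with 30 uM PGE2 and 1 mM NAD+ (final), 20 nM enzyme, Tris-HCl pH 8 with Tween 20, after 15 min compound preincubation at room temperature. Fluorescence change, last versus first of five reads.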
* = called active by the depositor; ? = inconclusive; / = no result shown; [ ] = another dose, or the depositor's remark. Hits are enriched below; roughly 5.4% of the tested compounds scored in any of these assays. Unless noted, the call rests on the fitted dose curve; in most records, active means well fitted curve in the direction sought with a large enough effect; inconclusive means small, poorly fitted or top-dose-only effect, or another doubt; inactive means no such curve, though single readings can be large; an effect the other way counts as inactive or inconclusive. Unless noted, on the % scale 0 is the no-effect control and ±100 the full control effect.

SMILES	PNC inhibitor	IMPase Li inh	IMPase cell inh	ALOX15B inhib	ALOX12 inhib	HPGD inh
COc1ccc2cc(/C=C3\SC(=S)NC3=O)c(N3CCOCC3)nc2c1	?	1%	/	/	6%	20µM*
CC(=O)c1cc(C)oc1C	/	-8%	/	-4%	-5%	-22%
Nc1cc(=O)[nH]c(=S)n1-c1cccc(C(F)(F)F)c1	57	25%[38.3 µM]	0	4%	-2%	0%
COc1ccc(-c2nc3cnc(N4CCN(C)CC4)nc3n(Cc3cccc(OC)c3)c2=O)cc1	/	29%	/	11%	/	/
CCCCOC(=O)c1c(C)oc2c1cc(NS(=O)(=O)c1cc(OC)ccc1OC)c1ccccc12	/	/	-4	/	/	/
COc1ccc(Cl)cc1NC(=O)CSC1=Nc2ccccc2C2=NC(CC(=O)NCc3cccs3)C(=O)N12 (centres undefined)	/	/	17	/	/	/
CCOc1ccc(C(C)NC(=O)C2CCCC2)cc1 (centres undefined)	/	7%	/	/	/	/
O=C(CSCC(=O)NCc1ccco1)NCc1ccco1	-19	23%[38.3 µM]	2	5%	12%	-6%
Cc1ccc(C)c(S(=O)(=O)N2CCC(c3nc4c(nnn4Cc4ccc(F)cc4)c(=O)[nH]3)CC2)c1	-20	-16%[38.3 µM]	2	-13%	-8%	13µM*
O=C(c1ccccc1)c1cccs1	/	-2%	/	/	/	/
CC(=NC1CCCCC1)c1ccccc1O	/	0%	/	-2%[11.4 µM]	-14%[11.4 µM]	-7%
Cc1cccc(Nc2nnc(-n3nc(C)cc3C)c3ccccc23)c1	/	/	-4	/	/	/
COc1ccc(C2NC(=O)C(C#N)=C(S)N2c2ccc(C)cc2)cc1OC (centres undefined)	/	11%	/	/	/	/
O=C(O)Cc1coc2cc3c(cc12)CCC3	/	0%	/	/	/	/
CCn1c(=O)c(C(=O)Nc2ccccc2C)c(O)c2ccccc21	-100*	-10%	-7	/	-5%	?
O=c1c2ccccc2sn1-c1cc(S(=O)(=O)N2CCOCC2)ccc1N1CCOCC1	?	25%[38.3 µM]	12	0.5µM*	2.2µM*	0.79µM*
Cc1cccc(NC(=O)CN2C(=O)S/C(=C\c3cc(C)n(C)c3C)C2=O)c1	?	-3%	/	/	0%	-7%
CCOC(=O)c1c(-c2ccc(Cl)cc2)cn2ccccc12	56	28µM*	2	11%	-4%	?
N#Cc1cnn(CC2CCCCC2)c1N	-97*	-16%[38.3 µM]	2	-2%	-1%	-11%
O=C(/C=C/c1cccc(Cl)c1)NCc1cccs1	13	-6%[38.3 µM]	0	1%	-1%	32µM*
CN(C)S(=O)(=O)c1ccc(C(=O)Nc2nnc(SCc3cccc4ccccc34)s2)cc1	-134*	0%	/	/	-1%	?
CCOC(=O)c1c(N)sc(C(=O)N2CCCC2)c1C	?	-5%[38.3 µM]	1	-2%	-2%	?
C/C=C/C1=Cc2ccccc2C(CC(=O)OC)N1C(=O)OC (centres undefined)	/	2%	/	/	5%[11.4 µM]	-5%
CCOC(=O)n1c(=O)oc2cc(S(=O)(=O)N3CCCCC3)ccc21	-100*	9%	-4	/	-3%	-21%
O=C(CN1C(=O)CCC1=O)c1ccc(-c2ccccc2)cc1	-82*	-10%	/	/	-3%	-28%
SMILES	PNC inhibitor	IMPase Li inh	IMPase cell inh	ALOX15B inhib	ALOX12 inhib	HPGD inh
CCC(=O)Nc1ccc(-c2csc(C)n2)cc1	-30	4%	/	/	-1%	-19%
COC(=O)CC1Oc2cc3oc4c5ccccc5oc(=O)c4c3cc2O1 (centres undefined)	/	-19%	/	-2%	1%	-18%
O=C(OCC(=O)N1CCN(C(=O)c2ccco2)CC1)c1cc(-c2ccc(Cl)c(Cl)c2Cl)nc2ccccc12	-7	11%[38.3 µM]	2	-8%	4%	?
COc1cc(C(=O)Nc2ccc(S(=O)(=O)N3CCCCC3C)cc2)cc(OC)c1OC (centres undefined)	?	4%[38.3 µM]	9	1%	-6%	-14%
CCn1c(=O)c([N+](=O)[O-])c(NCCc2ccccc2)c2ccccc21	?	7%	11	-9%	1%	16µM*
CC(N)(Cc1ccc(O)c(O)c1)C(=O)O (centres undefined)	/	-2%	/	/	/	10µM*
O=C(NCC1CCCO1)c1nc2c(nnn2Cc2ccccc2Cl)c(=O)[nH]1 (centres undefined)	-5	-4%	?	/	0%	13µM*
Cc1cccc(Oc2ncnc3oc(-c4ccccc4)cc23)c1C	7	16%	1	-1%	-2%	?
C[C@]12O[C@H]1[C@@H](O)C(Br)=C(CO)[C@H]2O	/	10%	/	/	/	-4%
COC(=O)[C@@H]1C[C@H]1[C@@H](N)c1ccccc1	/	2%	/	17%	-3%	-4%
N#CCCCSc1nnnn1-c1cc(C(F)(F)F)cc(C(F)(F)F)c1	/	18%	/	/	/	0%
COC(=O)C1C2C=CC(C3CC23)C1C(=O)OCC(=O)c1ccc(OC)cc1 (centres undefined)	16	26%[38.3 µM]	-2	6%	-1%	28µM*
COc1cccc(NC(=O)CN2CCN(S(=O)(=O)c3ccc(F)cc3)CC2)c1	-111*	31%[38.3 µM]	8	9%	-4%	1%
CCCc1cc(Nc2ccccc2OCC)n2ncnc2n1	10	-14%[38.3 µM]	8	1%	5%	7.1µM*
NC(=O)c1c(NC(=O)CSc2nnc(-c3ccco3)n2-c2ccccc2)sc2c1CCC2	-10	-17%[38.3 µM]	?	?	-25%	28µM*
CN1CCN(c2ncc3nc(-c4ccccc4)c(=O)n(C4CC4)c3n2)CC1	/	-1%	/	20%	/	/
CC1=C(C(=O)Nc2ccccc2)C(c2ccc(O)cc2)n2nc(-c3ccc(Cl)cc3)nc2N1 (centres undefined)	/	/	16	/	/	/
Cc1cc(OCC(=O)NCC(C)C)cc(C)c1Br	14	-1%[38.3 µM]	4	1%	-4%	14µM*
CCCOc1ccc(CN(CCC#N)C(=S)NC(=O)c2ccccc2)cc1	?	-6%	/	/	-5%	28µM*
COc1ccc(C(=O)c2cc([N+](=O)[O-])ccc2N2CCOCC2)cc1	-84*	3%	/	/	-4%	-14%
CN1CCN(c2ncc3nc(-c4cc(F)cc(F)c4)c(=O)n(CCC#N)c3n2)CC1	/	15%	/	20µM*	/	/
Cc1ccc(CNC(=O)CCCc2ccccc2)cc1	/	1%	/	/	/	/
OC[C@H](S)CS	/	17%	/	?	-7%[11.4 µM]	-10%

Bioassay records deposited in PubChem by National Center for Advancing Translational Sciences (NCATS).
